Test results: PubChem BioAssay (NCI)
The panel holds about 79,000 compounds, 15% with a hit somewhere; the sample as a whole holds those more often. No stated cut-off is given here; in the data, active means growth inhibition above about 70%; inactive means the rest. Where a SMILES comes first, the peptide text is derived from it. [ ]: non-standard residue; d: D form. The star is where a group is joined. ξ: configuration not given here. Cbz = O=C(OCc1ccccc1)*; ξNva = CCCC(N)C(=O)O

Key:
[1] = NCI Yeast Anticancer Drug Screen. Data for the rad50 strain (AID 155);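 further: 0% = growth of vehicle-only cultures of the same strain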; conditions: S. cerevisiae rad50 strain growth inhibition; at 50.0 µM; stronger effect = higher value
In short: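 Compounds were tested on a yeast strain with an engineered DNA damage repair alteration; the reported value is growth inhibition normalised to vehicle treatment.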

[2] = NCI Yeast Anticancer Drug Screen. Data for the mec2-1 strain (AID 157); conditions: S. cerevisiae mec2-1 strain, at 50.0 µM, stronger effect = higher value
In short: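 Vehicle-treated cultures served as reference for growth inhibition of compound-exposed mec2-1 yeast.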

[3] = NCI Yeast Anticancer Drug Screen. Data for the sgs1 mgt1 strain (AID 161);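 further: 0% = growth of cultures given vehicle only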; conditions: S. cerevisiae sgs1 mgt1 strain, at 50.0 µM, stronger effect = higher value
In short: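 Mutant yeast exposed to compound; growth scored against vehicle-only wells.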

[4] = NCI Yeast Anticancer Drug Screen. Data for the cln2 rad14 strain (AID 165);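 further: 0% = growth equal to vehicle treated cultures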; conditions: S. cerevisiae cln2 rad14 strain, at 50.0 µM, stronger effect = higher value
In short: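 Each compound was tested on cln2 rad14 yeast. Inhibition of growth was calculated against vehicle-exposed controls.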

[5] = NCI Yeast Anticancer Drug Screen. Data for the bub3 strain (AID 167); conditions: S. cerevisiae bub3 mutant strain, at 50.0 µM, stronger effect = higher value
In short: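 Growth of a checkpoint-deficient yeast mutant is measured after compound exposure. Values represent inhibition relative to vehicle.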

[6] = NCI Yeast Anticancer Drug Screen. Data for the mlh1 rad18 strain (AID 175); conditions: S. cerevisiae mlh1 rad18 strain growth inhibition; at 50.0 µM; stronger effect = higher value
In short: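 Vehicle-treated cultures served as the reference for growth inhibition in a yeast strain carrying DNA damage repair alterations exposed to each compound.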

Measured: growth inhibition

COC(=O)C(N)CSCSC (stereo not given)
inactive: [1] -12.8% | [2] 13% | [3] 3.7% | [4] -44% | [5] -13.8% | [6] -5.65%

CC(C)(C)C1CCC(C2CC(C(C)(C)C)CCC2=O)CC1 (stereo not given)
inactive: [1] 2.75% | [2] -8% | [3] 1.65% | [4] 5.15% | [5] 5.7% | [6] 27.8%

CCOC(=O)CNC(=O)C(Cc1cnc[nH]1)NC(=O)CNC(=O)OCc1ccccc1 (stereo not given)
inactive: [1] 1.15% | [2] -2.15% | [3] 9.75% | [4] -23.9% | [5] 1.1% | [6] 9.2%

CCOC(=O)COc1ccc2c(C)cc(=O)oc2c1[N+](=O)[O-]
inactive: [1] 11.4% | [2] -6.85% | [3] 2.1% | [4] 6.95% | [5] 6.6% | [6] 35.5%

CN1CCN(CCCO)CC1
inactive: [1] -15.2% | [2] 3.3% | [3] -8.85% | [4] -16.4% | [5] 5.05% | [6] -0.25%

CNC(=S)SSSC(=S)NC
inactive: [1] 13.1% | [2] -1.9% | [3] 1.8% | [4] 2.55% | [5] -10.3% | [6] 5.55%

c1ccc([Si](c2ccccc2)(c2cccs2)c2cccs2)cc1
inactive: [1] -8.35% | [2] 6.35% | [3] 12.5% | [4] 7.85% | [5] 3.6% | [6] 26%

CC12CC3C(CC1SCC(=O)O2)C3(C)C (stereo not given)
inactive: [1] -27.2% | [2] -1.1% | [3] -44.8% | [4] 1.4% | [5] -25.1% | [6] -26.2%

Clc1c(Cl)c(CBr)c(Cl)c(-c2c(Cl)c(Cl)c(Cl)c(CBr)c2Cl)c1Cl
inactive: [1] 2.15% | [2] -4.1% | [3] -2.55% | [4] -25.7% | [5] 2.45% | [6] -1.1%

CCc1ccc(N=Nc2ccc(Br)cc2)cc1
inactive: [1] 8.85% | [2] -18% | [3] -4.95% | [4] 6.85% | [5] 2.85% | [6] -10.3%

COC(=O)C1O[C@H]1c1cccc[n+]1[O-] (mixture of isomers)
inactive: [1] -0.3% | [2] -3.15% | [3] 5.7% | [4] 11.8% | [5] -8.2% | [6] -0.9%

COc1ccc(N2C(=O)C3c4[nH]c5ccc(OC)cc5c4C4CCC(C(C)(C)C)CC4C3C2=O)cc1 (stereo not given)
inactive: [1] 22.1% | [2] 12.6% | [3] -5.45% | [4] -24% | [5] 16.1% | [6] 20.5%

c1ccc(-c2nc3ccccc3nc2-c2ccc(Cc3ccc(-c4nc5ccccc5nc4-c4ccccc4)cc3)cc2)cc1
inactive: [1] 39.5% | [2] 19.1% | [3] 15.4% | [4] 21.2% | [5] -6.5% | [6] 25.1%

COC(=O)c1ccccc1NC(=O)N(c1ccccc1)c1ccccc1
inactive: [1] 1.35% | [2] -3.45% | [3] 14.4% | [4] -12.2% | [5] 17.8% | [6] -1.55%

C/C(=N/NC(N)=O)C1CCC(C)CC1 (stereo not given)
inactive: [1] 39% | [2] 31.8% | [3] 21.9% | [4] 12.3% | [5] 8.2% | [6] 31%

O=C(c1ccc2c(c1)C(=O)OC2=O)c1ccc2c(c1)C(=O)OC2=O
inactive: [1] -22.5% | [2] -39.9% | [3] -17.8% | [4] 6.1% | [5] -27.8% | [6] -29.7%

COc1ccc(N2C(=O)CSC2c2c[nH]c3ccccc23)cc1 (stereo not given)
inactive: [1] -39.2% | [2] -43.5% | [3] -49.6% | [4] -16.1% | [5] -44% | [6] -47%

COc1ccc(-c2c(-c3ccccc3)oc(/N=C/c3ccccc3)c2-c2ccccc2)cc1
inactive: [1] 8.35% | [2] -0.75% | [3] 4.9% | [4] -2.8% | [5] 2.25% | [6] 13.8%

O=C(NNC(O)C(F)(F)F)c1ccccc1 (stereo not given)
inactive: [1] 12.3% | [2] 2.4% | [3] 10.1% | [4] -35.2% | [5] 11.2% | [6] 1.5%

COC(=O)NCP(=O)(CNC(=O)OC)CNC(=O)OC
inactive: [1] 13.8% | [2] 1.4% | [3] -1.35% | [4] 8.65% | [5] -4% | [6] 10.7%

CCCC(=O)c1ccccc1
inactive: [1] 35.5% | [2] 3% | [3] 19.9% | [4] 15% | [5] 26.1% | [6] 21.9%

C=C(C)c1ccccc1S(=O)(=O)c1ccccc1C(C)(C)O
inactive: [1] -23.4% | [2] 5.1% | [3] 6.25% | [4] 55.1% | [5] 36.5% | [6] 9.1%

COCc1onc(-c2ccc(OC)cc2)c1-c1ccc(OC)cc1
inactive: [1] 8.25% | [2] 20.4% | [3] 3.6% | [4] 30.9% | [5] 49.4% | [6] 31.4%

CCCC(NC(=O)OCc1ccccc1)C(=O)NCC(=O)NCC(=O)OC (stereo not drawn) (Cbz-[ξNva]-Gly-Gly-OMe)
inactive: [1] -30.8% | [2] 0.15% | [3] 12.2% | [4] 30.9% | [5] 0.5% | [6] 11.3%

CC(=O)O[C@H]1CC[C@@]2(C)C(=CC(=O)[C@H]3[C@@H]4CC[C@H]([C@H](C)CCCC(C)C)[C@@]4(C)CC[C@@H]32)C1
inactive: [1] 10.8% | [2] 19.1% | [3] 39% | [4] 36% | [5] 5.9% | [6] 46%

C/C(=N/NC(=O)c1ccccc1O)c1ccc(/C(C)=N\NC(=O)c2ccccc2O)c2nc3cc(C)c(C)cc3nc12
inactive: [1] -41.2% | [2] -14.3% | [3] -31.4% | [4] 4.65% | [5] 6.7% | [6] -27.8%

COc1ccc(N2C(=O)OC3(CCN(Cc4ccccc4)CC3)C2=O)cc1
inactive: [1] -1.55% | [2] 13.2% | [3] 7.7% | [4] 8.25% | [5] 8% | [6] 16.4%

CON1C(=O)c2ccccc2C1=O
inactive: [1] 1.15% | [2] 4% | [3] -7.85% | [4] -4.6% | [5] -22.4% | [6] -9.3%

COC(=O)c1ccc(-c2nc(C#N)c(N)o2)cc1
inactive: [1] 5.9% | [2] 19.1% | [3] -11.1% | [4] -1.45% | [5] -14.8% | [6] -43%

CCCCC(CC)/C(C)=N/NC(N)=O (stereo not given)
inactive: [1] 4.7% | [2] 9.55% | [3] -5.3% | [4] -9.1% | [5] -1.15% | [6] -11.5%

CCN(CC)Cc1ccccc1COC(=O)/C=C/c1ccccc1
inactive: [1] 9.8% | [2] 13.3% | [3] 11.6% | [4] 7.1% | [5] 12.9% | [6] 13.9%

CC1(C)OC1(C(=O)C=[N+]=[N-])c1ccccc1 (stereo not given)
inactive: [1] -14.8% | [2] -17.8% | [3] -23.9% | [4] -15.8% | [5] -13.6% | [6] -29.4%

Nc1ccc(C2NC(=O)Cc3c2ccc2ccccc32)cc1 (stereo not given)
inactive: [1] 9.8% | [2] 9.7% | [3] 7.45% | [4] -43.4% | [5] 10.3% | [6] 13.6%

CC(=O)N(C)c1ccc(N)cc1
inactive: [1] 33.5% | [2] 25.2% | [3] 24.9% | [4] -2.35% | [5] 31.8% | [6] 36.5%

CC(=O)NNC(=S)/N=C\c1c(O)c2ccccc2oc1=O
inactive: [1] -50.5% | [2] -45.6% | [3] -34.2% | [4] -13.2% | [5] -38.5% | [6] -37.9%

CCOC(=O)c1c2ccc(/C=C/c3ccccc3)ccc-2c(C(=O)OCC)c1N
inactive: [1] -16.6% | [2] -7.25% | [3] -23.9% | [4] 10.6% | [5] -32% | [6] -22.6%

COC(=O)c1nc(N)nc(C(=O)OC)c1C(=O)c1cccnc1
inactive: [1] -15.2% | [2] -17.8% | [3] -0.35% | [4] -15.3% | [5] -4.7% | [6] 10.1%

COc1ccc2cc(C(C)C(O)c3cc(F)c(F)c(F)c3F)ccc2c1 (stereo not given)
inactive: [1] -21.1% | [2] -30.3% | [3] -10.7% | [4] 0.15% | [5] -1.25% | [6] -20.5%

CC(=O)c1cc(C(C)=O)c(CC(=O)C(=O)Nc2cccc(C)c2C)nc1CC(=O)C(=O)Nc1cccc(C)c1C
inactive: [1] 2.9% | [2] -6.3% | [3] 16.5% | [4] -19.2% | [5] -9.6% | [6] -18.5%

COc1ccc([N+](=O)[O-])cc1NC(=S)NC(=O)c1cccc(Br)c1
inactive: [1] -8.6% | [2] 4.2% | [3] -0.1% | [4] -63.6% | [5] 3.7% | [6] 1.55%
